# According to PubChem BioAssay (EPA / NIEHS):
# “And” between values parts separate entries of the source, which are not always exact repeats. Identical values can stand only once. Some structures have more than one record in an assay (separate samples or runs), and their calls can disagree. The source made the active and inactive calls. How the source made its calls: active means hit-call score of the fitted dose curve at least 0.9, where 1 is the maximum; inactive means score below 0.9.
# Columns and labels:
# [1] = read-out: Macrophage colony-stimulating factor (MCSF), CSF1 (gene 1435); experiment: BSK_hDFCGF_MCSF: BioMAP Diversity Plus: hDFCGF Assay for Macrophage colony-stimulating factor (MCSF) Biomarker Activity (AID 2283060); details: primary human foreskin fibroblasts; actives raise or lower the signal
# In short: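 fibroblasts (human foreskin, primary), 24 h post-dose; M-CSF by ELISA; bidirectional fit, DMSO = baseline.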
# [2] = read-out: Monokine induced gamma interferon (MIG), CXCL9 (gene 4283); experiment: BSK_hDFCGF_MIG: BioMAP Diversity Plus: hDFCGF Assay for Monokine induced gamma interferon (MIG) Biomarker Activity (AID 2283063); details: primary human foreskin fibroblasts; actives raise or lower the signal
# In short: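 Endpoint derived by bidirectional fitting relative to DMSO; MIG quantified via ELISA in primary human foreskin fibroblasts harvested 24 h after dosing.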
# [3] = read-out: Matrix Metallopeptidase 1 (MMP1), MMP1 (gene 4312); experiment: BSK_hDFCGF_MMP1: BioMAP Diversity Plus: hDFCGF Assay for Matrix Metallopeptidase 1 (MMP1) Biomarker Activity (AID 2283064); details: primary human foreskin fibroblasts; actives raise or lower the signal
# In short: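 hDFCGF primary fibroblasts (human foreskin); chemical added; 24 h; MMP1 by ELISA; bidirectional fit vs DMSO.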
# [4] = read-out: Plasminogen activator inhibitor-1 (PAI1), SERPINE1 (gene 5054); experiment: BSK_hDFCGF_PAI1: BioMAP Diversity Plus: hDFCGF Assay for Plasminogen activator inhibitor-1 (PAI1) Biomarker Activity (AID 2283066); details: primary human foreskin fibroblasts; actives raise or lower the signal
# In short: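 PAI-1 levels, determined by ELISA, served as the endpoint in human foreskin fibroblast cultures exposed to compound for 24 h, with DMSO as baseline.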
# [5] = read-out: Intercellular Adhesion Molecule 1 (ICAM1), ICAM1 (gene 3383); experiment: BSK_KF3CT_ICAM1: BioMAP Diversity Plus: KF3CT Assay for Intercellular Adhesion Molecule 1 (ICAM1) Biomarker Activity (AID 2283067); details: primary human keratinocytes with fibroblasts; actives raise or lower the signal
# In short: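 Bidirectional curve fitting against a DMSO baseline was applied to ICAM-1 ELISA signal from primary human skin co-cultures harvested 24 h after treatment, with SRB staining of parallel wells for overt cytotoxicity.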
# [6] = read-out: Interferon-gamma inducible Protein 10 (IP10), CXCL10 (gene 3627); experiment: BSK_KF3CT_IP10: BioMAP Diversity Plus: KF3CT Assay for Interferon-gamma inducible Protein 10 (IP10) Biomarker Activity (AID 2283068); details: primary human keratinocytes with fibroblasts; actives raise or lower the signal
# In short: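 In a primary skin co-culture of keratinocytes and fibroblasts, IP-10 is quantified by ELISA at 24 h after dosing. SRB staining of parallel wells monitors overt toxicity. Curves are fitted both directions against DMSO.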
# [7] = BSK_KF3CT_SRB: Viability Assessment in the BioMAP Diversity Plus: KF3CT Assay (AID 2283069); details: primary human keratinocytes with fibroblasts;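 further: total protein by sulforhodamine B staining as a cytotoxicity measure; read 24 h after compound addition; fitted for both signal gain and loss against DMSO baseline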
# In short: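 Keratinocytes co-cultured with foreskin fibroblasts (human primary); chemical added, 24 h; fix 10% TCA, stain 0.1% SRB, A560. Bidirectional fit vs DMSO.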
# [8] = read-out: Interleukin-1 alpha (IL1a), IL1A (gene 3552); experiment: BSK_KF3CT_IL1a: BioMAP Diversity Plus: KF3CT Assay for Interleukin-1 alpha (IL1a) Biomarker Activity (AID 2283070); details: primary human keratinocytes with fibroblasts; actives raise or lower the signal
# In short: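 Chemicals were dosed onto co-cultured human keratinocytes and foreskin fibroblasts, IL-1a was quantified by ELISA at 24 h, and activity was fitted in both directions relative to DMSO controls.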
# [9] = read-out: TIMP metallopeptidase inhibitor 2 (TIMP2), TIMP2 (gene 7077); experiment: BSK_KF3CT_TIMP2: BioMAP Diversity Plus: KF3CT Assay for TIMP metallopeptidase inhibitor 2 (TIMP2) Biomarker Activity (AID 2283071); details: primary human keratinocytes with fibroblasts; actives raise or lower the signal
# In short: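 Keratinocyte–fibroblast co-culture, 24 h exposure; TIMP-2 ELISA, DMSO-normalised bidirectional fit. Parallel SRB (0.1%, TCA-fixed, 560 nm) total-protein staining gauges cytotoxicity.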
# [10] = read-out: C-C motif chemokine 2 (Homo sapiens) (UniProt P13500); experiment: BSK_KF3CT_MCP1: BioMAP Diversity Plus: KF3CT Assay for Monocyte Chemoattractant Protein 1 (MCP1/CCL2) Biomarker Activity (AID 2283073); details: primary human keratinocytes with fibroblasts; actives raise or lower the signal
# In short: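 Biomarker MCP-1 is measured by ELISA in primary human keratinocytes co-cultured with foreskin fibroblasts, 24 h after chemical treatment; DMSO serves as the negative control and activity baseline.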
# [11] = read-out: Matrix Metallopeptidase 9 (MMP9), MMP9 (gene 4318); experiment: BSK_KF3CT_MMP9: BioMAP Diversity Plus: KF3CT Assay for Matrix Metallopeptidase 9 (MMP9) Biomarker Activity (AID 2283074); details: primary human keratinocytes with fibroblasts; actives raise or lower the signal
# In short: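 Human keratinocyte/foreskin fibroblast co-culture; compound added; 24 h; MMP-9 by ELISA; bidirectional fit vs DMSO baseline.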
# [12] = read-out: urokinase plasminogen activator (uPA), PLAU (gene 5328); experiment: BSK_KF3CT_uPA: BioMAP Diversity Plus: KF3CT Assay for urokinase plasminogen activator (uPA) Biomarker Activity (AID 2283075); details: primary human keratinocytes with fibroblasts; actives raise or lower the signal
# In short: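 ELISA readout of uPA, analyzed for signal gain or loss relative to DMSO, from a human primary keratinocyte–foreskin fibroblast co-culture measured 24 h after chemical treatment.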
# CD40, CD40 (gene 958) = experiment: BSK_LPS_CD40: BioMAP Diversity Plus: LPS Assay for CD40 Biomarker Activity (AID 2283076); details: primary human HUVEC with PBMC; actives raise or lower the signal
# In short: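 Using a multiplexed primary human co-culture (umbilical vein endothelium plus PBMC), CD40 was read by ELISA 24 h after dosing, with cytotoxicity tracked by sulforhodamine B staining of parallel cultures and activity fitted bidirectionally versus DMSO.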
# [13] = read-out: E-selectin (Homo sapiens) (UniProt P16581); experiment: BSK_LPS_Eselectin: BioMAP Diversity Plus: LPS Assay for Eselectin Biomarker Activity (AID 2283077); details: primary human HUVEC with PBMC; actives raise or lower the signal
# In short: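 Dose chemical onto LPS-driven HUVEC/PBMC co-culture; after 24 h, run ELISA for E-selectin; fit up- and down-going responses relative to DMSO control.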
# [14] = read-out: Interleukin-8 (IL8), CXCL8 (gene 3576); experiment: BSK_LPS_IL8: BioMAP Diversity Plus: LPS Assay for Interleukin-8 (IL8) Biomarker Activity (AID 2283078); details: primary human HUVEC with PBMC; actives raise or lower the signal
# In short: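 In this LPS system, chemical-treated human umbilical vein endothelium/PBMC co-cultures were harvested at 24 h for IL-8 ELISA.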
# [15] = BSK_LPS_SRB: Viability Assessment in the BioMAP Diversity Plus: LPS Assay (AID 2283079); details: primary human HUVEC with PBMC;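 further: total protein by sulforhodamine B absorbance as a cytotoxicity measure; measured one day after compound addition; fitted in both directions against DMSO so loss or gain of signal counts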
# In short: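 Cytotoxicity endpoint in human endothelial–PBMC co-culture: 24 h exposure, then SRB (0.1%) staining, 560 nm read.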
# [16] = read-out: TIMP metallopeptidase inhibitor 1 (TIMP1), TIMP1 (gene 7076); experiment: BSK_hDFCGF_TIMP1: BioMAP Diversity Plus: hDFCGF Assay for TIMP metallopeptidase inhibitor 1 (TIMP1) Biomarker Activity (AID 2283062); details: primary human foreskin fibroblasts; actives raise or lower the signal
# In short: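 Bidirectional curve fitting against DMSO baseline yielded this endpoint, based on ELISA detection of TIMP-1 in primary human foreskin fibroblasts exposed to compound for 24 h.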
# [17] = read-out: Vascular cell adhesion molecule 1 (VCAM1), VCAM1 (gene 7412); experiment: BSK_hDFCGF_VCAM1: BioMAP Diversity Plus: hDFCGF Assay for Vascular cell adhesion molecule 1 (VCAM1) Biomarker Activity (AID 2283065); details: primary human foreskin fibroblasts; actives raise or lower the signal;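 on AC50: VCAM-1 protein level quantified by ELISA after 24 h chemical exposure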
# In short: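 Measured after 24 h chemical treatment of primary human skin fibroblasts, VCAM-1 was detected by ELISA and concentration-response analysed in both directions versus DMSO vehicle.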
# [18] = read-out: Transforming growth factor beta 1 (TGFb1), TGFB1 (gene 7040); experiment: BSK_KF3CT_TGFb1: BioMAP Diversity Plus: KF3CT Assay for Transforming growth factor beta 1 (TGFb1) Biomarker Activity (AID 2283072); details: primary human keratinocytes with fibroblasts; actives raise or lower the signal
# In short: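 Signal changes in either direction, relative to DMSO, define activity here. TGF-b1 is read by ELISA from a human keratinocyte-fibroblast co-culture 24 h post-dose.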
# Chain of E-selectin (Homo sapiens) (P16581 whole entry, looked up): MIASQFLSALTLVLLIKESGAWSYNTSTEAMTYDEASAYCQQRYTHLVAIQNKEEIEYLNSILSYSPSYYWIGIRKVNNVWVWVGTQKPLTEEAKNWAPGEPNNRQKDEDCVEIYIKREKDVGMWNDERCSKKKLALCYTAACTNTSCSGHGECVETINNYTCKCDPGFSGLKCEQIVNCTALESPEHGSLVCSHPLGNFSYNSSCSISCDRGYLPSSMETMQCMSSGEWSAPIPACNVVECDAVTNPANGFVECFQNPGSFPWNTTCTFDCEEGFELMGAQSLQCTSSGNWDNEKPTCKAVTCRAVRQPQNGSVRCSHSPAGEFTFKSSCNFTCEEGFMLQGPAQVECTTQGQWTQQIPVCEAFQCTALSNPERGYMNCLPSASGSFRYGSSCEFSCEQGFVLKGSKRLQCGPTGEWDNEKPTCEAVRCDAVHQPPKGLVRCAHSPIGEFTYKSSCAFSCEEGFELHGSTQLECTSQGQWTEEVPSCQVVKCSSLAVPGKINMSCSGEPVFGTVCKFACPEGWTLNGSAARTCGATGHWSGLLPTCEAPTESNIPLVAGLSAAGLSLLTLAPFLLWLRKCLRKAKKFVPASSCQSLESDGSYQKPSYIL
structure (smiles),measurement,setting,value
O=C(O)C(F)(F)C(F)(F)C(F)F,outcome,[1],inactive
same,outcome,[2],inactive
same,outcome,[3],inactive
same,outcome,[4],inactive
same,outcome,[5],inactive
same,outcome,[6],inactive
same,outcome,[7],inactive
same,outcome,[8],inactive
same,outcome,[9],inactive
same,outcome,[10],inactive
same,outcome,[11],inactive
same,outcome,[12],inactive
same,outcome,"CD40, CD40 (gene 958)",inactive
same,outcome,[13],inactive
same,outcome,[14],inactive
same,outcome,[15],inactive
CCCCCCOC(=O)c1ccccc1O,AC50,[1],34.8 µM (active) and 35.1 µM (active)
same,AC50,[16],39.7 µM (active) and 31.2 µM (active)
same,AC50,[2],18.2 µM (active) and 21.3 µM (active)
same,AC50,[3],35.8 µM (active)
same,AC50,[17],33.1 µM (active) and 35.3 µM (active)
same,AC50,[4],39.3 µM (active) and 39.6 µM (active)
same,outcome,[5],inactive
same,outcome,[6],inactive
same,outcome,[7],inactive
same,outcome,[8],inactive
same,outcome,[9],inactive
same,AC50,[10],32.8 µM (active)
same,outcome,[10],inactive
same,outcome,[11],inactive
same,outcome,[12],inactive
same,AC50,"CD40, CD40 (gene 958)",41.9 µM (active) and 24.5 µM (active)
same,AC50,[13],38.1 µM (active) and 44.8 µM (active)
same,AC50,[14],41.9 µM (active) and 38.9 µM (active)
same,AC50,[15],43.2 µM (active) and 42.1 µM (active)
Nc1ccc([N+](=O)[O-])cc1O,outcome,[1],inactive
same,outcome,[16],inactive
same,outcome,[2],inactive
same,outcome,[3],inactive
same,outcome,[17],inactive
same,outcome,[4],inactive
same,outcome,[5],inactive
same,outcome,[6],inactive
same,outcome,[7],inactive
same,outcome,[8],inactive
same,outcome,[9],inactive
same,outcome,[18],inactive
same,outcome,[10],inactive
same,outcome,[11],inactive
same,outcome,[12],inactive
same,outcome,"CD40, CD40 (gene 958)",inactive
same,outcome,[13],inactive
same,outcome,[14],inactive
same,outcome,[15],inactive
OCC(F)(F)C(F)(F)C(F)(F)F,outcome,[1],inactive
same,outcome,[16],inactive
same,outcome,[2],inactive
same,outcome,[3],inactive
same,outcome,[4],inactive
same,outcome,[5],inactive
same,outcome,[6],inactive
same,outcome,[7],inactive
same,outcome,[8],inactive
same,outcome,[9],inactive
same,outcome,[10],inactive
same,outcome,[11],inactive
same,outcome,[12],inactive
same,outcome,"CD40, CD40 (gene 958)",inactive
same,outcome,[14],inactive
same,outcome,[15],inactive
O=C(O)C(F)(F)C(F)(F)C(F)(F)C(F)(F)F,outcome,[1],inactive
same,outcome,[16],inactive
same,outcome,[2],inactive
same,outcome,[3],inactive
same,outcome,[4],inactive
same,outcome,[5],inactive
same,outcome,[6],inactive
same,outcome,[7],inactive
same,outcome,[8],inactive
same,outcome,[9],inactive
same,outcome,[10],inactive
same,outcome,[11],inactive
same,outcome,[12],inactive
same,outcome,"CD40, CD40 (gene 958)",inactive
same,outcome,[13],inactive
same,outcome,[14],inactive
same,outcome,[15],inactive
FC(F)(F)C(F)(F)C(F)(F)C(F)(F)C(F)(F)C(F)(F)C(F)(F)C(F)(F)F,outcome,[1],inactive
same,outcome,[16],inactive
same,outcome,[2],inactive
same,outcome,[3],inactive
same,outcome,[17],inactive
same,outcome,[4],inactive
same,outcome,[5],inactive
same,outcome,[6],inactive
same,outcome,[7],inactive
same,outcome,[8],inactive
same,outcome,[9],inactive
same,outcome,[10],inactive
same,outcome,[11],inactive
same,outcome,[12],inactive
same,outcome,"CD40, CD40 (gene 958)",inactive
same,outcome,[13],inactive
same,outcome,[14],inactive
same,outcome,[15],inactive
